# Test results reported in PubChem BioAssay (EPA / NIEHS).
# Activity calls are given as the source filed them. The calls were made as follows: active = hit-call score of the fitted dose curve at least 0.9, where 1 is the maximum; inactive = score below 0.9.
# Assay: ATG_E_Box_CIS: Attagene CIS-FACTORIAL HepG2 Assay for human Enhancer Box (E-box) (AID 2282936)
# Conditions: HepG2 E-box cis-reporter transcription, actives raise or lower the signal
# Experimental: ATG_CIS is a cell-based, multiplexed-readout assay that uses HepG2, a human liver cell line, with measurements taken at 24 hours after chemical dosing in a 24-well plate.ATG_E_Box_CIS is one of 52 assay component(s) measured or calculated from the ATG_CIS assay. It is designed to make measurements of mRNA induction, a form of inducible reporter, as detected with fluorescence intensity signals by Reverse transcription polymerase chain reaction (RT-PCR) and Capillary electrophoresis technology.Data from the assay component ATG_E_Box_CIS was analyzed into 1 assay endpoint. This assay endpoint, ATG_E_Box_CIS, was analyzed with bidirectional fitting relative to DMSO as the negative control and baseline of activity. Using a type of inducible reporter, measures of mRNA for gain or loss-of-signal activity can be used to understand the reporter gene at the transcription factor-level as they relate to the gene USF1. Furthermore, this assay endpoint can be referred to as a primary readout, because this assay has produced multiple assay endpoints where this one serves a reporter gene function. To generalize the intended target to other relatable targets, this assay endpoint is annotated to the dna binding intended target family, where the subfamily is basic helix-loop-helix protein.
# Human liver HepG2 cells are transiently transfected with multiple reporter transcription units (MRTUs) in 6-well plates using FuGene 6 reagent (Roche; 3 ml FuGene/1 mg DNA). The MRTU constructs are regulated by a cis-regulating element (promoter). […] A major difference between the CIS and TRANS system is that in CIS activities of endogenous TFs are measured, whereas the TRANS assay evaluates changes in activities of exogenous, chimeric NR-Gal4 proteins. […] At the end of 24 hour incubation, total RNA was isolated using TriZol reagent (Invitrogen). The isolated RNA is then reverse-transcribed using oligo(dT) primer and Mo-MLV reverse transcriptase (Invitrogen) with DNAse I (Ambion) treatment for 30 min. The one-tenth of the produced cDNA was amplified by PCR using Taq DNA polymerase (Invitrogen) and two reporter sequence-specific primers. The PCR products were fluorescently labeled by primer extension with 6-arboxyfluorescein (6-FAM) 5'-labeled reporter sequence-specific primer (2 min at 95 C, 20 s at 68 C and 10 min at 72 C) and these products were digested with 5U of HpaI (New England Biolabs) for 2h at 37 C. The fragments were purified using Qiaquick PCR columns (Qiagen), analyzed on an ABI 3130xL genetic analyzer (Applied Biosystems) with peak positions identified by using a set of X-rhodamine (ROX)-labeled MapMarker1000 molecular weight standards (BioVentures). The raw capillary electrophoresis data was processed using Attagraph software (Attagene).
SMILES,AC50,outcome
Fc1ccccc1[C@@H](F)COC1CCC(Nc2ncnc3[nH]ncc23)CC1 (stereo not given in full),177 µM (active),
O=C(O)CC(O)C(=O)O (stereo not given),,inactive
CC/C(=C\C(=N/O)C(N)=O)C(C)[N+](=O)[O-] (stereo not given),,inactive
CCOC(=O)CC(CC(=O)OCC)(OC(C)=O)C(=O)OCC,,inactive
Nc1ccc(Nc2ccccc2)cc1,,inactive
CCc1cc(SCc2sc(-c3ccc(C(F)(F)F)cc3)nc2CN2CCN(c3ccc(OC)cc3)CC2)ccc1OCC(=O)O,11 µM (active),
O=C1CCC(N2C(=O)c3ccccc3C2=O)C(=O)N1 (stereo not given),,inactive
Nc1nc2ncc(CNc3ccc(C(=O)N[C@@H](CCC(=O)O)C(=O)O)cc3)nc2c(=O)[nH]1,,inactive
Cn1cnc([N+](=O)[O-])c1Sc1ncnc2nc[nH]c12,,inactive
CCCC(=O)OCC,,inactive
Nc1cccc(N)c1,,inactive
CC(C)=CCCC(C)=CC=O,,inactive
O=P(OC(CCl)CCl)(OC(CCl)CCl)OC(CCl)CCl,,inactive
CC(C)CC(C)(O)C#CC(C)(O)CC(C)C (stereo not given),,inactive
CCNc1ccccc1,,inactive
CCOC(=O)c1ccc(C2CCC(NC[C@H](O)COc3ccc(O)c(NS(C)(=O)=O)c3)CC2)cc1 (stereo not given in full),,inactive
CN(C)c1ccc(Cc2ccc(N(C)C)cc2)cc1,31.1 µM (active),
CC(C)=CCC/C(C)=C\CO,,inactive
CC(C)(O)c1coc(S(=O)(=O)NC(=O)Nc2c3c(cc4c2CCC4)CCC3)c1,,inactive
CC[C@H]1OC(=O)[C@H](C)[C@@H](O[C@H]2C[C@@](C)(OC)[C@@H](O)[C@H](C)O2)[C@H](C)[C@@H](O[C@@H]2O[C@H](C)C[C@H](N(C)C)[C@H]2O)[C@](C)(O)C[C@@H](C)C(=O)[C@H](C)[C@@H](O)[C@]1(C)O,,inactive

SMILES,AC50,outcome
CC(C)CCO,,inactive
CCOC(=O)COc1ccc2c(c1)CC(NCC(O)c1cccc(Cl)c1)CC2 (stereo not given),,inactive
CCOCCOCCOCCO,,inactive
CC(C)CCCCCCCOC(=O)CCCCC(=O)OCCCCCCCC(C)C,,inactive
CCCCCCCCO,,inactive
CC(C)=CCC/C(C)=C/CO,,inactive
COCCOCCOCCOC,,inactive
C=CCCCCCCCCC(=O)O,,inactive
Oc1ccc2c(c1)-c1ccccc1C2,157 µM (active),
CCn1nc(Cc2ccccc2)cc1C1CCN(C[C@H]2C[C@H](N(C)[C@@H](C(=O)O)C(C)C)C[C@@H]2c2cccc(F)c2)CC1,79.3 µM (active),
COC(=O)c1ccccc1O,,inactive
C=CC(=C)CCC=C(C)C,,inactive
COc1ccc(-n2nc(C(F)F)cc2-c2ccc(S(C)=O)cc2)cc1 (stereo not given),,inactive
CCCCC(CC)COC(=O)c1ccc(C(=O)OCC(CC)CCCC)cc1 (stereo not given),,inactive
CC1=CC(=O)CC(C)(C)C1,,inactive
CCN(C(=O)c1cc(C)cc(OC[C@H](C)Nc2ccncc2)c1)C(C)C,,inactive
On1ccccc1=S,8.78 µM (active),
CC(C)c1cccc(C(C)C)c1N1C(=O)c2ccc(O)cc2C1=O,,inactive
O=c1[nH]c2ccc(S(=O)CCN3CCC(Cc4ccc(F)cc4)CC3)cc2o1 (stereo not given),,inactive
CN(C)c1ccc(N=NS(=O)(=O)O)cc1,,inactive
